Results filed as inconclusive are left out. Activity calls are given as the source filed them. Unless noted, calls follow the shape of the dose curve; as a rule, active = well fitted curve in the direction sought with a large enough effect in the repeat runs; inconclusive = weak or mixed curves; inactive = no such curve, though single readings can be large; an effect the other way counts as inactive or inconclusive.
Assays:
[1] = qHTS assay to identify small molecule antagonists of the estrogen related receptor (ERR) signaling pathway from Tox21 library - cell viability counter screen (AID 1224834); settings: ERR reporter cells viability, CellTiter-Fluor, 17.5 h; series mostly up to 92.4 µM; also: nearly all actives have a fitted effect of over 30% in size
How it was run: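 CellTiter-Fluor fluorescence measured; ERR cells; 17.5 h compound incubation at 37 C; 30 min reagent step.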

[2] = target: Luciferin 4-monooxygenase (Photinus pyralis) (UniProt P08659); assay: qHTS assay to identify small molecule inhibitors of firefly luciferase (AID 1224835); also: nearly all actives have a fitted effect of over 25% in size; settings: purified P. pyralis luciferase, luminescence inhibition; series mostly up to 115 µM
How it was run: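 Biochemical qHTS: compounds run as interplate titrations against purified firefly enzyme, with D-luciferin and ATP each at its KM concentration. Light output recorded by CCD imaging.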

[3] = qHTS assay to identify small molecule agonists of the constitutive androstane receptor (CAR) signaling pathway - cell viability counter screen (AID 1224836); settings: HepG2-CYP2B6-hCAR viability, CellTiter-Fluor, 23 h, PK11195 added to every well; series mostly up to 92.4 µM; also: nearly all actives have a fitted effect of over 45% in size
How it was run: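 Multiplexed viability check: HepG2-CYP2B6-hCAR cells, 15-point compound dosing, 0.75 uM PK11195 final, 23 h at 37 C, CellTiter-Fluor fluorescence.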

[4] = target: Nuclear receptor subfamily 1 group I member 3 (Homo sapiens) (UniProt Q14994); assay: qHTS assay to identify small molecule antagonists of the constitutive androstane receptor (CAR) signaling pathway (AID 1224838); settings: HepG2-CYP2B6-hCAR luciferase, CITCO-stimulated, 24 h; series mostly up to 92.4 µM;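 also: HepG2 cells stably expressing hCAR with CYP2B6 luciferase reporter stimulated by CITCO; nearly all actives have a fitted effect of over 40% in size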
How it was run: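 Reporter luminescence was quantified after 24 h exposure of hCAR/CYP2B6-2.2kb double-stable HepG2 cells to compounds at 15 concentrations in the presence of 50 nM CITCO final.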

[5] = target: Nuclear receptor subfamily 1 group I member 3 (Homo sapiens) (UniProt Q14994); assay: qHTS assay to identify small molecule agonists of the constitutive androstane receptor (CAR) signaling pathway (AID 1224839); settings: HepG2 hCAR CYP2B6-luciferase, agonist mode, 24 h; series mostly up to 92.4 µM;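 also: HepG2 cells stably carrying human CAR and a CYP2B6 luciferase reporter; nearly all actives have a fitted effect of over 15% in size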
How it was run: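 Using human hepatoma HepG2 cells engineered with hCAR and a CYP2B6-2.2kb reporter, 15-concentration compound series were incubated 24 h alongside PK11195 at 0.75 uM final, with luminescence quantified afterwards.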

[6] = qHTS assay to identify small molecule antagonists of the estrogen related receptor signaling pathway with the pleiotropic PPARgamma coactivator (PGC) from Tox21 10K library - cell viability counter screen (AID 1224840; active = well fitted cell-killing curve with a large enough effect in the repeat runs, not every such curve was filed as active; also: nearly all actives have a fitted effect of over 40% in size); settings: PGC/ERR reporter cells viability, CellTiter-Fluor, 17.5 h; series mostly up to 92.4 µM
How it was run: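 Here the PGC/ERR cells serve as a cytotoxicity control: they are exposed to compounds for 17.5 hours at 37 C, and live-cell signal is quantified using CellTiter-Fluor fluorescence.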

[7] = target: Thyrotropin receptor (Homo sapiens) (UniProt P16473); assay: qHTS assay to identify small molecule agonists of the thyroid stimulating hormone receptor (TSHR) signaling pathway (AID 1224843; calls by dose curve; also: nearly all actives have a fitted effect of over 45% in size); settings: TSHR-HEK293 cells, cAMP HTRF, agonist mode, 30 min; series mostly up to 92.4 µM
How it was run: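 TSHR-HEK293 cells in agonist mode, 30 min room-temperature step, then cAMP measured by competitive HTRF (cAMP-d2 with anti-cAMP cryptate) after 1 h at room temperature. Tested at 15 concentrations in triplicate.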

[8] = qHTS assay to identify small molecule agonists of the hypoxia (HIF-1) signaling pathway - cell viability counter screen (AID 1224844; calls by dose curve; also: nearly all actives have a fitted effect of over 50% in size); settings: HRE-bla ME-180 viability, CellTiter-Glo luminescence, 17 h; series mostly up to 76.8 µM
How it was run: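 Multiplexed with the HRE beta-lactamase assay, this viability read used CellTiter-Glo luminescence (30 min, RT) on HRE-bla ME-180 cells treated 17 hrs with compounds in 0.5% dialyzed FBS medium.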

[9] = qHTS assay to identify small molecule agonists of H2AX (AID 1224845; active = well fitted activation curve with a large enough effect in the signal ratio in the repeat runs, not every such curve was filed as active; the % refers to the signal ratio); settings: CHO-K1 phospho-H2AX Ser139 HTRF, 3 h; series mostly up to 154 µM
How it was run: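 Wild-type CHO-K1 cells, plated overnight, exposed 3hr at 37C to 15 concentrations (0.76% DMSO final). Lysed, then HTRF anti-pH2AX (S139) cryptate and anti-H2AX-d2 antibodies, 24 hr room temperature; 665/620 nm emission read.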

[10] = qHTS assay to identify small molecule agonists of the hypoxia (HIF-1) signaling pathway (AID 1224846; active = well fitted activation curve with a large enough effect in the signal ratio in the repeat runs, not every such curve was filed as active; the % refers to the signal ratio); settings: HRE-bla ME-180 cells, beta-lactamase ratio, 17 h; series mostly up to 76.8 µM
How it was run: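 Hypoxia-pathway activation was scored as increased beta-lactamase from an HRE-controlled reporter in ME-180 cells; plated at 2,000 cells per well with 0.5% dialyzed FBS, they were exposed 17 hrs to compounds and then given CCF4-AM.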

[11] = qHTS assay to identify small molecule agonists of H2AX - cell viability counter screen (AID 1224847; calls by dose curve; also: top concentration of the series differs between compounds; nearly all actives have a fitted effect of over 30% in size); settings: CHO-K1 viability, CellTiter-Glo luminescence, 3 h; series mostly up to 154 µM
How it was run: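 After overnight plating of 1000 CHO-K1 cells per well, a 15-concentration compound series was applied for 3 hr at 37C. Luminescence from CellTiter-Glo, read following 30 min at room temperature, reflected cell viability.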

[12] = qHTS RealTime-Glo MT Cell Viability Assay in HepG2 cells - 24 hour (AID 1224867); settings: RealTime-Glo luminescence; series mostly up to 76.8 µM; also: nearly all actives have a fitted effect of over 50% in size
How it was run: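 HepG2 suspension premixed with RealTime-Glo reagents is plated at 600 cells per well and left 5 h at 37 C/5% CO2. Compounds in DMSO then go in, and bioluminescence reflecting viable cell number is recorded over 40 h.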

[13] = qHTS RealTime-Glo MT Cell Viability Assay in HEK293 cells - 32 hour (AID 1224868); settings: RealTime-Glo luminescence; series mostly up to 76.8 µM; also: top concentration of the series differs between compounds; nearly all actives have a fitted effect of over 50% in size
How it was run: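 Reads taken at 0, 8, 16, 24, 32 and 40 h from the same wells. HEK293 cells (600/well) carried RealTime-Glo reagents from seeding, with compound added after a 5 h settle at 37 C.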

[14] = A CellTox Green Cytotoxicity Assay to monitor cytotoxicity in HEK293 cells - 0 hour (AID 1224869); settings: CellTox Green fluorescence; series mostly up to 76.8 µM; also: nearly all actives have a fitted effect of over 50% in size
How it was run: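 Seeding of HEK293 cells together with cytotoxicity dye preceded a 5 h incubation at 37 C/5% CO2. Test compounds in DMSO were then added and fluorescence monitored across 40 h.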

[15] = qHTS RealTime-Glo MT Cell Viability Assay in HepG2 cells - 40 hour (AID 1224870); settings: RealTime-Glo luminescence; series mostly up to 76.8 µM; also: nearly all actives have a fitted effect of over 50% in size
How it was run: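 HepG2 cells (600/well) mixed with RealTime-Glo MT reagent, settled 5 h at 37 C/5% CO2 before compound addition. Nonlytic NanoLuc luminescence from viable-cell prosubstrate reduction read repeatedly during 40 h treatment at 37 C.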

[16] = qHTS assay to identify small molecule antagonists of the estrogen related receptor signaling pathway with the pleiotropic PPARgamma coactivator (PGC) from Tox21 10K library (AID 1224841; call rule not given here); settings: PGC/ERR reporter cell line, ONE-Glo luciferase, 18 h; series mostly up to 92.4 µM
How it was run: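 Each well held 2,000 PGC/ERR cells, pre-incubated six hours (37 C, 5% CO2). Test substances in DMSO were added by pin tool and left for 18 h at 37 C before luciferase detection by One-Glo.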

[17] = qHTS assay to identify small molecule agonists of the estrogen related receptor signaling pathway with the pleiotropic PPARgamma coactivator (PGC) from Tox21 10K library (AID 1224842); settings: PGC/ERR reporter cell line, luciferase ONE-Glo, 18 h; series mostly up to 92.4 µM; also: nearly all actives have a fitted effect of over 15% in size
How it was run: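 PGC/ERR reporter cell line, 2,000 cells per well, incubated 6 h at 37 C before 23 nL compound in DMSO was added. After 18 h at 37 C, One-Glo luminescence read following 30 min at room temperature.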

[18] = qHTS assay to identify small molecule antagonists of the estrogen related receptor (ERR) signaling pathway from Tox21 library (AID 1224848); settings: ERR reporter cell line, luciferase antagonist mode, 18 h; series mostly up to 92.4 µM; also: nearly all actives have a fitted effect of over 50% in size
How it was run: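 ERR reporter cell line (from NTP) seeded 2,000 cells/well, rested 6 h at 37 C/5% CO2, then pin-dosed with compounds in DMSO. After 18 h at 37 C, ONE-Glo added; luminescence read after 30 min at room temperature.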

[19] = qHTS assay to identify small molecule agonists of the estrogen related receptor (ERR) signaling pathway from Tox21 library (AID 1224849; calls by dose curve; also: nearly all actives have a fitted effect of over 15% in size); settings: ERR reporter cell line, ONE-Glo luciferase, 18 h; at 92.4 µM (top of the series) unless noted
How it was run: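 Six hours post-seeding at 37 C/5% CO2, ERR cells receive DMSO-solubilised compounds; after 18 h at 37 C, ONE-Glo reagent is applied and luminescence recorded.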

[20] = qHTS assay to identify small molecule antagonists of the constitutive androstane receptor (CAR) signaling pathway - cell viability counter screen (AID 1224837); settings: HepG2-CYP2B6-hCAR viability, CellTiter-Fluor, 23 h, co-treated with 50 nM CITCO; series mostly up to 92.4 µM; also: nearly all actives have a fitted effect of over 45% in size
How it was run: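 Using CellTiter-Fluor, viability is scored in HepG2 cells stably carrying hCAR and a 2.2kb CYP2B6 reporter after 23 hr compound exposure across 15 concentrations, with CITCO present at 50 nM.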
% is scaled to controls: 0 for no effect and ±100 for the full control effect.

Chain of Luciferin 4-monooxygenase (Photinus pyralis) (P08659 whole entry, looked up): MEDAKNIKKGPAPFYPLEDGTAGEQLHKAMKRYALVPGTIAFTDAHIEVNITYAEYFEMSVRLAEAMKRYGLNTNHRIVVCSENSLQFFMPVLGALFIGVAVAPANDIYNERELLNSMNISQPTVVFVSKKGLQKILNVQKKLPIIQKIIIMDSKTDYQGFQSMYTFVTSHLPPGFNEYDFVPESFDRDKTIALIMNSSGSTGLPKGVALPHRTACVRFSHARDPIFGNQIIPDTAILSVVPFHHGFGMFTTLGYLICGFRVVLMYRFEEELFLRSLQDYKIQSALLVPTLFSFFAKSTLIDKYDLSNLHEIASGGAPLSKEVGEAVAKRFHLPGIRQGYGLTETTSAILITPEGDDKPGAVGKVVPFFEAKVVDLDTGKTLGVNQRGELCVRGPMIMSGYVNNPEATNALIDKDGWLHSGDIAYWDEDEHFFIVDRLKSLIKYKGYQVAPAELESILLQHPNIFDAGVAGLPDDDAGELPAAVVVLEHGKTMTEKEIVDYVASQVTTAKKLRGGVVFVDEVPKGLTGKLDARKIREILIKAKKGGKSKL
Chain of Thyrotropin receptor (Homo sapiens) (P16473 whole entry, looked up): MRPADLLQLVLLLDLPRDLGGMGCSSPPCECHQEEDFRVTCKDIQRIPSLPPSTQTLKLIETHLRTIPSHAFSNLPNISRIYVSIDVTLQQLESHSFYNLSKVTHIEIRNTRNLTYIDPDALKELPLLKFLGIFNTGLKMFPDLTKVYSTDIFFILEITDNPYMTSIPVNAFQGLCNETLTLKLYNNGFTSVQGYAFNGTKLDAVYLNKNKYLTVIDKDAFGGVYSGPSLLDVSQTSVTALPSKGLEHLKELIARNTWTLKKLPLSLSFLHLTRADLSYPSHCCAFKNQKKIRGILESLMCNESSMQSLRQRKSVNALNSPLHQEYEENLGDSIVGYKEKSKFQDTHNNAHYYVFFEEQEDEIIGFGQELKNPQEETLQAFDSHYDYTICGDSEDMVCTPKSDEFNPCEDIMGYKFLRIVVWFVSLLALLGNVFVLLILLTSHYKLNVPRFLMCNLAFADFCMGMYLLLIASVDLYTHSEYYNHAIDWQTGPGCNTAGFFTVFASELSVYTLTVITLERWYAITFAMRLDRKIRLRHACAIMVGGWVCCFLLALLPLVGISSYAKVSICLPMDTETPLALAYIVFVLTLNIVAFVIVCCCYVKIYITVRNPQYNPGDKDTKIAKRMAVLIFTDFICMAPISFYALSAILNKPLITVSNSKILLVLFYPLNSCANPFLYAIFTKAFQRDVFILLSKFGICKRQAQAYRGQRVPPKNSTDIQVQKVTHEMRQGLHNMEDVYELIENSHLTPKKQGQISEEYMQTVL
Chain of Nuclear receptor subfamily 1 group I member 3 (Homo sapiens) (Q14994 whole entry, looked up): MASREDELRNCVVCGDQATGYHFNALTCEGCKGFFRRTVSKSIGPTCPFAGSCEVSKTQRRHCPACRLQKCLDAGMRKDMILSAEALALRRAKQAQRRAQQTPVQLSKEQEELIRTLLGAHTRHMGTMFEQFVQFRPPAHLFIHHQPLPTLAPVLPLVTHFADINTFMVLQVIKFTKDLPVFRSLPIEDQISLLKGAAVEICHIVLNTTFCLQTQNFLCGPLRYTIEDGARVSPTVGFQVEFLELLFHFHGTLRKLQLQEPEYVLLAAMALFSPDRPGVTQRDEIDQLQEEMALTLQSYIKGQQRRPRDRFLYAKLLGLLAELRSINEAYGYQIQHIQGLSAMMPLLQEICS

Cc1cnc[nH]1
inactive: Potency [1] | Potency [2] | Potency [3] | Potency [4] | Potency [5] | Potency [6] | Potency [7] | Potency [8] | Potency [9] | outcome [10] | Potency [11] | Potency [12] | Potency [13] | Potency [14] | Potency [15]

C[C@]12CC[C@H]3[C@@H](CCC4=CC(=O)CC[C@@]43C)[C@@H]1CC[C@@H]2C(=O)O
inactive: Potency [1] | Potency [2] | Potency [3] | Potency [4] | Potency [5] | Potency [6] | Potency [16] | outcome [17] | Potency [7] | Potency [8] | Potency [9] | outcome [10] | Potency [11] | Potency [18] | activity change, positive = activation [19] -8.07% [at 42.5 µM] | Potency [12] | Potency [13] | Potency [14] | Potency [15]

CCS(=O)(=O)CCSP(=O)(OC)OC
inactive: Potency [1] | Potency [2] | Potency [3] | Potency [4] | Potency [5] | Potency [6] | Potency [16] | outcome [17] | Potency [7] | Potency [8] | Potency [9] | outcome [10] | Potency [11] | Potency [18] | activity change, positive = activation [19] 13.8% | Potency [12] | Potency [13] | Potency [14] | Potency [15]

Cc1ncsc1CCCl
inactive: Potency [1] | Potency [2] | Potency [3] | Potency [20] | Potency [6] | Potency [7] | Potency [8] | Potency [9] | Potency [11] | Potency [12] | Potency [13] | Potency [15]

O=C1c2ccccc2C(=O)c2ccccc21
inactive: viability change, negative = cytotoxic [1] 0.548% [at 19 µM] | activity change, negative = inhibition [2] 3.8% [at 23.6 µM] | viability change, negative = cytotoxic [3] 5.88% [at 19 µM] | activity change, negative = cytotoxicity [20] 4.8% [at 19 µM] | viability change, negative = cytotoxic [6] 4.21% [at 19 µM] | activity, negative = inhibition [16] 16.6% [at 19 µM] | activation [17] 5.32% [at 19 µM] | activation [7] -2.19% [at 19 µM] | activity change, negative = cytotoxicity [8] -0.0454% [at 15.8 µM] | activation [10] 0.0544% [at 15.8 µM] | activity change, negative = cytotoxicity [11] 8.07% [at 31.6 µM] | activity, negative = inhibition [18] 18.9% [at 19 µM] | activity change, positive = activation [19] 10.5% [at 19 µM] | activity change, negative = cytotoxicity [12] 0.705% [at 15.8 µM] | activity change, negative = cytotoxic [13] 15.3% [at 15.8 µM] | cytotoxicity [14] 6.35% [at 15.8 µM] | activity change, negative = cytotoxic [15] 0.48% [at 15.8 µM]
